According to PubChem BioAssay (NCATS):
Results filed as inconclusive are left out. Entries that show only a call come without a potency. The source made the active and inactive calls. Calls come from the whole dose curve; as a rule, active = well fitted inhibition curve with a large enough effect; inconclusive = small, poorly fitted or top-dose-only effect, or effect the other way; inactive = flat fitted curve, though single readings scatter.

target: ATP-dependent 6-phosphofructokinase (Trypanosoma brucei brucei) (UniProt O15648); assay: qHTS Assay to Find Inhibitors of T. brucei phosphofructokinase: hit validation (AID 492961); details: T. brucei PFK, ADP-Glo luminescence; series mostly up to 51.4 µM
Procedure, shortened: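 Measures ADP output of PFK (1.25 nM) at 0.1 mM ATP, 0.5 mM F6P, pH 8.0 TEA buffer with 5 mM MgCl2. No-enzyme wells define full inhibition; uninhibited enzyme wells define zero.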
Potency is the fitted concentration of half-maximal effect.

Chain of ATP-dependent 6-phosphofructokinase (Trypanosoma brucei brucei) (O15648 whole entry, looked up): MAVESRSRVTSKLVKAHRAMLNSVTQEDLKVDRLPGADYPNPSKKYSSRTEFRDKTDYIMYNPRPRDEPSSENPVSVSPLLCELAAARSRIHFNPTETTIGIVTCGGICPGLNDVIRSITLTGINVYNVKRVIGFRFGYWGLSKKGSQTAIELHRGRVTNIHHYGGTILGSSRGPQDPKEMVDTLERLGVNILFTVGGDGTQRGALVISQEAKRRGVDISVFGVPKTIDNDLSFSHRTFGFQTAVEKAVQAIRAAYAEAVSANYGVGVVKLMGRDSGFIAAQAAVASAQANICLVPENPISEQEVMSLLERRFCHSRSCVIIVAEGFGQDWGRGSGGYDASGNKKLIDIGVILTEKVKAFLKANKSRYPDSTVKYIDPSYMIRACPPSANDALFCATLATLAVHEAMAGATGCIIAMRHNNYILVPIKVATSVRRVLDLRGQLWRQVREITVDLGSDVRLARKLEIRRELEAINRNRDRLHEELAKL

SMILES	Potency
C[C@@H](Cc1ccccc1)NCCC(c1ccccc1)c1ccccc1	inactive
[O]=[Cd]	inactive
CN1c2ccccc2C(NCCCCCCC(=O)O)c2ccc(Cl)cc2S1(=O)=O (centres undefined)	inactive
CN1CCCC(=C(c2cccs2)c2cccs2)C1	inactive
Clc1ccc(Cl)cc1	inactive
c1ccc2sc(SNC3CCCCC3)nc2c1	inactive
O=C1CCCCC1CN1CCCCC1 (centres undefined)	inactive
CCNC(C)Cc1cccc(C(F)(F)F)c1 (centres undefined)	inactive
C[C@H]1CCC[C@H](O)CCCCCc2cc(O)cc(O)c2C(=O)O1	inactive
CCC1(CC)C(=O)NC(=O)N(C)C1=O	inactive
CCCCNCC(O)c1ccc(O)cc1 (centres undefined)	inactive
Cn1sc(Cl)cc1=O	inactive
CCOP(=O)(OCC)O/C(=C/Cl)c1ccc(Cl)cc1Cl	inactive
CCC1(c2ccccc2)C(=O)NC(=O)NC1=O	inactive
O=[N+]([O-])c1ccccc1	inactive
c1ccc(C2(N3CCCC3)CCCCC2)cc1	inactive
N#CC1(N2CCCCC2)CCCCC1	inactive
C/C(=C\c1csc(C)n1)[C@@H]1C[C@@H]2O[C@]2(C)CCC[C@H](C)[C@H](O)[C@@H](C)C(=O)C(C)(C)[C@@H](O)CC(=O)O1	inactive
CCCCCCCCOC(=O)c1ccccc1C(=O)OCCCCCCCC	inactive
CCCC(C)(COC(N)=O)COC(=O)NC1CC1 (centres undefined)	inactive

SMILES	Potency
CCC(=O)O[C@@](Cc1ccccc1)(c1ccccc1)[C@@H](C)CN(C)C	inactive
CC(=O)OO	inactive
ClC=C(Cl)Cl	inactive
COC([CH2][Hg])CNC(=O)c1ccccc1OCC(=O)O (centres undefined)	7.08 µM (active)
S=C=S	inactive
O=Cc1ccco1	inactive
CC(C)CCON=O	inactive
CN1[C@@H]2CC[C@H]1CC(OC1c3ccccc3CCc3ccccc31)C2 (some centres undefined)	inactive
S=C(S)N1CCNCC1	inactive
CCOC(=O)c1ccccc1C(=O)OCC	inactive
O=CC=O	inactive
O=C(CS(=O)C(c1ccccc1)c1ccccc1)NO (centres undefined)	inactive
O=C1CN=C(c2ccccc2)c2cc(Cl)ccc2N1CC1CC1	inactive
C=CCC1(C(C)CCC)C(=O)N=C(S)NC1=O (centres undefined)	inactive
CC(Cc1ccccc1)NC=O (centres undefined)	inactive
CCC1(c2ccccc2)C(=O)NC(=O)N(C)C1=O (centres undefined)	inactive
O=C(CCl)c1ccc(Oc2ccc(C(=O)CCl)cc2)cc1	inactive
CCCCCl	inactive
O=C(O)C(Cl)(Cl)Cl	inactive
